Compound activity (PubChem BioAssay)
FMDV antiviral – blocks foot and mouth disease virus; Potency, µM (titrated, usually from 57.9 µM), for the others: top-dose activity change, negative = inhibition, most hits filed as inhibitors; AID 1159524; hit rate 1.2% among 410,000; FMDV antiviral cell-based qHTS; calls by dose curve; tested in HEK293T cells; also: read-out not given here; potency is read from the fitted curve at half-maximal effect; nearly all actives have a fitted effect of over 45% in size
Sm TGR block – blocks Schistosoma mansoni thioredoxin glutathione reductase; hit rate 3% among 360,000; purified TGR, DTNB reduction, TNB absorbance 405 nm; Potency, µM (titrated, usually from 114 µM), for the others: top-dose activity change, negative = inhibition, most hits filed as inhibitors; also: potency is read from the fitted curve at half-maximal effect; nearly all actives have a fitted effect of over 60% in size
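Kinetic colorimetric format: TGR-catalysed, NADPH-driven DTNB reduction monitored via TNB absorbance. Enzyme dispensed at 20 nM; compound exposure 15 min at room temperature before reaction start.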
HCV inhibitor – blocks hepatitis C virus; hit rate 3.4% among 340,000; Huh7.5.1 HCVcc-Cre infection, luciferase reporter, 44 h; Potency, µM (highest dose often 41.8 µM), inactives show at the top dose activity change, negative = inhibition, most hits filed as inhibitors; also: potency is read from the fitted curve at half-maximal effect
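Antiviral activity was scored by luciferase reporter output from cells infected with HCVcc-Cre (~0.5 moi) in presence of compound, 44 h infection period, cells seeded 1,000/well 4 h prior.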
Vaccinia mCherry – inhibitors of vaccinia virus infection (mCherry reporter signal) | Vaccinia virus mCherry reporter infection, fluorescence | hit rate 0.63% among 310,000 | Potency, µM (series often up to 36.5 µM), inactives show at the top dose activity change, negative = inhibition, actives largely listed as inhibitors | AID 720579; calls by dose curve; tested in A549 cells; also: potency is read from the fitted curve at half-maximal effect; nearly all actives have a fitted effect of over 35% in size
HCMV inh – inhibitors of human cytomegalovirus; HFF cells, HCMV-luciferase reporter, 72 h; stronger effect = lower value; activity change, negative = inhibition, % at 57.5 µM; hit rate 4.5% among 410,000; AID 1259415; in the data active = activity change below about -60%; inconclusive = no clear call, values can overlap the other calls; inactive = above about -39%
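Two compound doses tested in HFFs infected with HCMV-luciferase, MOI 1 PFU/cell, 72 h at 37C. Lysate luminescence read with OneGlo; data normalized against buffer-only and 10uM Salinomycin inhibitor controls.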
Vaccinia Venus – inhibitors of vaccinia virus (Venus reporter). Vaccinia virus Venus reporter expression, fluorescence. Potency, µM (highest dose often 36.5 µM), without a hit: top-dose activity change, negative = inhibition, usual class: inhibitors. hit rate 0.46% among 330,000. AID 720580; calls by dose curve; tested in A549 cells; also: potency is read from the fitted curve at half-maximal effect; nearly all actives have a fitted effect of over 30% in size
* marks the source's active call; other numbers are inactive results; i = inactive; ? = inconclusive; . = no result shown; ! = a repeat was not active; [ ] = another dose, or the depositor's remark. This is a sample that favours compounds with a hit; in the whole collection about 9.3% have one here. Unless noted, calls follow the shape of the dose curve; as a rule, active = well fitted curve in the direction sought with a large enough effect; inconclusive = small, poorly fitted or top-dose-only effect, or another doubt; inactive = no such curve, though single readings can be large; an effect the other way counts as inactive or inconclusive. % is scaled to controls: 0 for no effect and ±100 for the full control effect.

SMILES | FMDV antiviral | Sm TGR block | HCV inhibitor | Vaccinia mCherry | HCMV inh | Vaccinia Venus
C=CS(=O)(=O)N(Cc1ccccc1Br)[C@H](CO)Cc1ccccc1 | ? | . | -21.4% | ? | -20.5 | 1.12µM*
[N-]=[N+]=Nc1nc2c(N)ncnc2n1C1OC(CO)C(O)C1O (stereo not given) | -28.8% | . | . | 8.91µM* | . | 12.6µM*
COc1ccc2cc(C(N)=O)c(=Nc3ccc(C)cc3)oc2c1 | 9.8% | 7.5% | -23.2% | -14.4% | -83.1* | -6.0%
Cc1cccc(/C(N)=N/OC(=O)c2cccc3ccccc23)c1 | . | -0.5% | . | . | 172.5 | .
S=c1[nH]c(=S)c2[nH]cnc2[nH]1 | . | . | . | -18.5% | . | -12.0%
COC(=O)CCCC(=O)N1CCOCCN(C(=O)CCCC(=O)OC)CCOCC1 | -14.8% | -12.3% | 14.4% | . | -101.4* | -11.8%
Cc1ccc(C(=O)N/C(=C\c2ccc(-c3ccccc3[N+](=O)[O-])o2)C(=O)NCCCN2CCOCC2)cc1 | -13.5% | 35.5µM* | 25.1µM* | ? | 35.5 | -13.3%
CCOC(=O)c1cc2c(C)n(-c3ccc(C)cc3)c(C)c2ccc1=O | -37.2% | ? | 11.2µM* | . | -96.3* | .
OCCc1c[nH]c2ccccc12 | 55.4% | -18.3% | -21.0% | -12.5% | 65.8 | ?
CCc1nn2c(=O)cc(COC(=O)c3cccc(NC(=O)COc4ccccc4F)c3)nc2s1 | 25.2% | -3.5% | . | -20.3% | 86.1 | -19.9%
COc1ccccc1C(=O)NC(=O)Nc1c(C)cc(C)cc1C | -27.6% | 13.3% | 12.6µM* | . | ? | .
O=C(COc1ccc(Cl)cc1)N(c1ccc(Cl)cc1)C1CN2CCC1CC2 (stereo not given) | 0.0% | -3.6% | 25.1µM* | -11.5% | -14.0 | -27.3%
COc1ccccc1Cn1c(=S)[nH]c2ccc(Br)cc2c1=O | -4.1% | -0.2% | ? | i | -86.2* | -12.8%
Cc1cccc(CSc2nnc(CCCCCN)o2)c1 | -19.4% | -12.1% | . | -1.8% | -75.9* | -2.8%
CCN(CC)CCCN(C(=O)c1ccco1)c1nc(-c2ccc(C)cc2)cs1 | 2.4% | -4.1% | ? | ? | ? | -4.8%
CC(=O)c1ccc(-n2c(C)c(C(C)=O)c3cc(O)ccc32)cc1 | -22.6% | 0.0% | 12.7% | i | ? | 0.7%
COc1ccc(CN(C)C(=O)c2cccc(NC(=O)CC3SC(N4CCCCC4)=NC3=O)c2)c(OC)c1 (stereo not given) | 20µM* | . | 8.91µM* | ? | -76.6* | -21.7%
Cc1nc2c(nnn2Cc2ccccc2Cl)c(=O)[nH]1 | 8.4% | 3.2% | 12.8% | . | 21.5 | .
CC(C)N1C(=O)CC2(CC[N+](C)(CCOC(=O)C(c3ccccc3)c3ccccc3)CC2)C1=O (stereo not given) | -19.2% | 50.1µM* | 32.9% | -4.8% | 7.0 | 1.1%
c1ccc2c(OCCCCN3CCOCC3)cccc2c1 | -7.7% | 2.6% | -7.9% | -14.7% | -30.3 | -11.8%
Cc1nn(Cc2ccccc2)c(C)c1NC(=O)c1noc2c1CCc1ccccc1-2 | ? | 4.9% | ? | ? | . | ?
CC(=O)Nc1sc2c(c1C(c1cccs1)N1CCOCC1)CCCC2 (stereo not given) | -30.3% | 22.4µM* | 3.5% | . | -16.0 | -12.4%
CCOc1cc(/C=N/Nc2cccc(C(=O)O)c2)ccc1OC(=O)c1ccccc1 | 3.98µM* | . | 2.1% | -11.6% | 64.3 | -6.8%
CCOC(=O)c1c(C)[nH]c(C)c1C(=O)COC(=O)c1ccc(Cl)c(S(=O)(=O)NCc2ccccc2)c1 | ? | -29.7% | 7.08µM* | ? | -24.4 | ?
COc1ccc(NC(=O)c2cccc3c2C(=O)c2ccc(-c4ccc(F)cc4OCc4ccccc4)cc2S3(=O)=O)cc1 | -2.4% | . | -5.7% | -17.1% | -64.3* | ?
SMILES | FMDV antiviral | Sm TGR block | HCV inhibitor | Vaccinia mCherry | HCMV inh | Vaccinia Venus
CCOC(=O)CNS(=O)(=O)c1c(C)noc1C | 2.6% | 25.1µM* | 25.9% | . | -18.6 | -7.5%
COc1ccc(S(=O)(=O)N(CCCN2CCOCC2)Cc2cccc(OC)c2OC)cc1 | -5.2% | -8.6% | -9.7% | -13.7%[1.46 µM] | 13.3 | -9.0%
CCN(CC)S(=O)(=O)c1ccc(NC(=O)COc2c(OC)cccc2OC)cc1 | 31.6µM* | 10.1%[11.4 µM] | ? | . | -6.6 | .
CN(c1ccccc1)S(=O)(=O)c1cccc(NC(=O)c2cncc(Br)c2)c1 | -10.9% | 7.6% | ? | i | 0.0 | -27.3%
CCn1c(=O)cc(SCC(=O)N2CCN(c3ccccc3F)CC2)c2ccccc21 | ? | 10.3% | 14.1µM* | -5.7% | 136.0 | -4.5%
Cc1cccc(NC(=O)CNC(=O)Cc2ccc(S(=O)(=O)N3CCOCC3)s2)c1C | -2.7% | -21.7% | 4.6% | . | -103.8* | .
OC(c1ccc(Cl)cc1)c1nnc(Nc2ccc(F)c(Cl)c2)s1 (stereo not given) | . | . | . | . | -63.3* | .
CCOc1ccc(CC(=O)N2CCN=C2SCc2ccc([N+](=O)[O-])cc2)cc1 | ? | 0.0% | -4.4% | -19.3% | -29.3 | -8.6%
O=C1CC(c2ccccc2)=Nc2ccc(Br)cc2N1 | 6.5% | 10.6% | -21.4% | -27.1% | -68.5* | -25.1%
Cc1cccc(NC(=O)c2ccc(S(=O)(=O)N(C)C)cc2)c1 | 1.3% | -15.2% | ? | -14.4% | 27.7 | -20.6%
O=C(Nc1ccc2nc(-c3ccco3)[nH]c2c1)c1cccs1 | 16.7% | 25.1µM* | ? | -6.4% | -8.7 | 7.5%
COc1ccccc1-c1noc(CCC(=O)Nc2cccnc2)n1 | -27.0% | . | . | i | -2.9 | -13.4%
CC(C)c1c(C(=O)N/N=C/c2ccc(OCc3ccccc3)cc2)nnn1-c1nonc1N | ? | -1.0% | ? | . | 59.2 | .
O=C(N/N=C/c1ccc(O)cc1)c1ccc(NC(=O)c2ccccc2Br)cc1 | -17.3% | 8.6% | -21.6% | ? | -7.1 | ?
Cc1nc(-c2ccc(S(=O)(=O)N3CCN(Cc4ccccc4)CC3)s2)cs1 | -29.7% | 8.2% | ? | . | ? | .
CC1CCCC(NC(=O)c2ccc3c(c2)OCO3)C1C (stereo not given) | 18.8% | 0.0% | 10.0% | -12.9% | 0.7 | -2.3%
O=C1CCN(CCc2ccccc2)CCN1[C@H](CSc1ccccc1)c1ccccc1 | 12.2% | -10.0% | ? | -4.8% | -28.5 | 5.1%
COc1ccc(N2C3=C(C(=O)CC(C)(C)C3)C(c3ccccc3OC)C3=C2CC(C)(C)CC3=O)cc1 | -4.3% | -21.0% | -17.6% | -19.5% | -65.4* | -20.0%
CCOc1cc(/C=N/NS(=O)(=O)c2ccccc2)ccc1OS(=O)(=O)c1ccc(C)cc1 | 19.6% | -2.2% | -8.3% | . | 18.6 | -17.9%
CCC(C)(C)C1CCC(=NNC(=S)Nc2ccccc2)CC1 (stereo not given) | -23.1% | 2.4% | 5.6% | i | -3.7 | -2.7%
Cc1cccc(NC(=O)CSc2nncn2C)c1 | 0.5% | -0.1% | . | 11.9% | 5.8 | -3.1%
O=C(C1CCN(Cc2ccccc2O)CC1)N1CCN(Cc2ccc3c(c2)OCO3)CC1 | -21.4% | -16.1% | ? | i | -64.6* | -4.9%
